Here are results for 40 molecules from PubChem BioAssay (NCI).

Values joined by “and” are separate entries in the source; they are usually repeats but may differ in a detail not shown here. Equal values may be shown once. Compounds without any hit were thinned out: in the full panel of roughly 83,000, 20% have a hit.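 Negative percent growth values reflect cell death: -40 means 40% of the cells present at the start died, and -100 means all died.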 Unmarked numbers belong to inactive results. Active and inactive are the calls of the source. Rule for the calls: active = growth percent below 10; inactive = the rest.

For this assay, the system named is MDA-MB-468 breast. Briefly: NCI-60 one-dose screen, 48 h (100 = growth as untreated, 0 = no growth, -100 = all killed). Particulars: 10 µM unless noted.
In the case of `CN1C(=O)/C(=C/C=C/c2ccco2)SC1=S`, the growth was 5.83% (active).
For `O=C(Nc1ccc(Cl)c(Cl)c1)Nc1ccccc1O` the value was 0.995% (active); for `O=C1CCC/C=C\C[C@H]2C=C(Cl)C(=O)/C2=C/C[C@H](CCCCC(F)(F)F)OC(=O)CCC/C=C\C[C@H]2C=C(Cl)C(=O)/C2=C/C[C@H](CCCCC(F)(F)F)O1`, -72.2% [7.5 µM] (active); for `CCC(C)CC(N)O` (stereo not given), 94.1%.
For `O=C(NCCNCCO)c1cc([N+](=O)[O-])cc([N+](=O)[O-])c1O` the value was 103%; for `Cc1ccc(S(=O)(=O)c2ccccc2)cc1`, -10.8% (active); for `CNCCCn1c2c(c3ccc([N+](=O)[O-])cc3c1=O)C(=O)c1cc(OC)cnc1-2`, -39.5% (active).
For `O=C(CCc1ccccc1)N1CCN(C(=O)CCc2ccccc2)CC1` the value was 111%; for `Cc1ccc(-c2nnc(SCc3ccc(O)c4ncccc34)n2-c2ccccc2)cc1`, 9.08% (active); for `CN(C)C1CCC(NC2=CC(=O)C=CC2=O)CC1` (stereo not given), 105%.
`Cn1ccc2c(c1=O)C(=O)c1nccc3c1c-2nc1ccccc13`: the growth is -84.6% (active).
With `C#CCOc1ccccc1C(OC(=O)c1ccccc1)C(=O)NC(C)(C)C(C)(C)C` (stereo not given), the growth is 80.5%.
For `O=C1/C(=C2/C=Nc3ccccc32)N(O)c2ccccc21` the value was 62.2%; for `O=C(Nc1sc2c(c1C(=O)O)CCCC2)c1cccc(C(F)(F)F)c1`, 68.2%; for `CNC(=O)c1cc(Oc2cccc3nc(Nc4ccc(Cl)c(F)c4)ccc23)ccn1`, 51.3%.
For `Cc1cc(-c2ccc(NS(=O)(=O)c3ccccc3)c(C)c2)ccc1NS(=O)(=O)c1ccccc1` the value was 80.4% and 101%.
For `CCCCCCCCCCCCCCCc1ccc(N)c(OC2OC(CO)C(O)C(O)C2O)c1` (stereo not given), the growth was 76.5%.
For `CCOC(=O)CCN(CC(C)C)C(=S)Nc1ccccc1` the value was 104%; for `COc1ccccc1/C=C1\COc2ccc(O)cc2C1=O`, 68.7%.
For `CCCCn1c(-c2ccc(-c3nc(-c4ccc(Cl)cc4)no3)cc2)nc(-c2ccccc2)c1-c1ccccc1` the value was 106%; for `CNC(=O)c1ccccc1Nc1nc(Nc2ccc3c(c2OC)CCC[C@H](N2CCN(CCO)CC2)C3)ncc1Cl`, -52.8% (active); for `C/C(=N\Nc1ccc(Cl)cn1)c1ccc2ccccc2n1`, -20.3% (active).
For `CC(=O)NC1C(O[C@H]2C[C@H]3[C@@H]4CC=C5C[C@@H](O)CC[C@]5(C)[C@H]4CC[C@]3(C)[C@H]2[C@H](C)C(=O)CCC(C)C)OCC(O)C1O` (stereo not given in full) the value was 51.6%; for `C=CC1CN2CCC1CC2C(O)c1ccnc2ccc(OC)cc12` (stereo not given), 102%; for `COc1ccc(C(=O)c2cc3c(N)c(C(=O)Nc4cccc(Cl)c4C)sc3nc2C)cc1`, -2.98% (active).
Turning to `COc1ccc(-c2cc(Cc3cccs3)c(=O)n(Cn3ccc4ccccc43)n2)cc1`, the growth was 110%.
For `O=C1Nc2ccccc2C12CC(c1ccc(Cl)cc1)=NN2` (stereo not given) the value was 110%.
For `COc1cc(-c2nn(-c3ccc(NC(=O)NCCCNC(=O)c4ccccc4)cc3)cc2-c2ccncc2)ccc1Cl` the value was 9.32% (active); for `Cc1ccc(CS/C(=C\c2ccc([N+](=O)[O-])cc2)C(=O)c2ccc(F)cc2)cc1`, 81.1%.
For `CC1CCN(C(=O)OCc2nc3nc(Cl)nc(N4CCOCC4)c3[nH]2)CC1` the value was -59.5% (active); for `COc1ccc(C2NC(=O)c3cc4c(cc3N2)OCO4)cc1` (stereo not given), -1.6% (active); for `O=C1OC2(c3ccccc31)c1ccc(O)c(O)c1Oc1c2ccc(O)c1O`, 96.8% and 113%.
Take `Cc1ccc(-c2cc(-c3nnc(SCC(=O)c4ccccc4)o3)c3ccccc3n2)cc1`: the growth is 115%.
For `COc1cc2cc(c1Cl)N(C)C(=O)C[C@H](OC(=O)[C@H](C)N(C)C(=O)CCS)C[C@]1(C)O[C@H]1[C@H](C)[C@@H]1C[C@@](O)(NC(=O)O1)[C@H](OC)/C=C/C=C(\C)C2` the value was 42%.
With `c1ccc(-c2oc3ccccc3c2-c2ccccc2)cc1`, the growth is 97.9%.
For `C#CCOc1cccc(Nc2ncnc3c2ncn3C2CCN(C(=O)CCl)C2)c1` (stereo not given) the value was -65.7% (active); for `C=C(CNCCO)[C@@H]1CC[C@]2(CO)CC[C@]3(C)[C@H](CC[C@@H]4[C@@]5(C)CCC(NCCc6ccc(O)cc6)C(C)(C)[C@@H]5CC[C@]43C)[C@@H]12` (stereo not given in full), -77.3% (active).
For `COc1ccc(Cn2cc3c(c2-c2cc(OC)c(OC)c(OC)c2)CCc2cnoc2-3)cc1[N+](=O)[O-]` the value was -1.72% (active).
Regarding `COc1ccc(OC)c(/C=C/c2nc(SCc3ccccc3)n(-c3ccc(Cl)cc3)n2)c1`, the growth is 34.4%.
As for `COc1cccc(NC(=O)Cn2cc3c(=O)oc4ccccc4c3n2)c1`, the growth was 101%.
